Here are results for 6 compounds from PubChem BioAssay.

Inconclusive results are not listed. The source made the active and inactive calls.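 Rule for the calls, unless noted: active = normalized viability below 100% at a tested concentration; inactive = the rest.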

Experiment [1] can be described thus: growth inhibition of DIPG glioma cells, dose response, cell-based, SU-DIPG-XVII, MIPE5.0, CellTiter-Glo, qHTS (AID 1347060; cut-off not given, nearly all actives have AC50 up to about 26 µM;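 for AC50: cells exposed to compound for 48 hours before viability readout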). Particulars: SU-DIPG-XVII viability, CellTiter-Glo ATP luminescence. On the technique in general: ATP-based viability assays read luminescence as a measure of living cells.
Experiment [2] in a line: viability loss in pontine glioma line – cell-based, SU-DIPG-XXV, MIPE5.0, CellTiter-Glo, qHTS, dose response (AID 1347065; cut-off not given, nearly all actives have AC50 up to about 26 µM;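 note: cells exposed to compound for 48 hours before ATP readout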). The following applies: CellTiter-Glo ATP luminescence.
The nature of experiment [3]: JHH-DIPG-1 glioma cell viability, MIPE5.0 library, CellTiter-Glo luminescence, qHTS (AID 1347067; cut-off not given, nearly all actives have AC50 up to about 26 µM;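 note: cells exposed to compound for 48 hours before readout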). The following applies: JHH-DIPG-1 glioma viability, CellTiter-Glo ATP luminescence.
Experiment [4] can be described thus: SU-DIPG-XXV glioma cell viability, MIPE5.0 library, qHTS (AID 1347068; cut-off not given, nearly all actives have IC50 up to about 30 µM;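 for IC50: cells exposed to compound for 48 hours before viability readout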). A general note: In qHTS, concentration-response curves come from the screen itself.
The nature of experiment [5]: sensitizers of A549 cells to miR-34 induction, primary screen, imaging, A549 dox-inducible miR-34, nuclei and caspase counts (AID 1347080;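 active = compounds whose cell count with miR-34 switched on is under 0.7 times the count with it off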). The following applies: A549 miR-34 inducible, Hoechst nuclei count, 48 h.
A short description of experiment [6]: survival rescue of mitochondrial mutant cells in low glucose, primary screen, MELAS cybrids, Rieske KO mouse fibroblasts, CellTiter-Glo (AID 1508586;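 active = mean z-score across replicates of 1.96 or higher in either the MELAS or the Rieske mutant cell line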;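 note: z relative to plate mean and SD of compound and empty wells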).
Experiment [7] in a line: ovarian cancer cell viability with rucaparib, profiling panel, oncology-focused library, rucaparib conditional (AID 1508598). The following applies: patient-derived ovarian cancer cells, CellTiter-Glo viability, 144 h, stronger effect = lower value.
Experiment [8] is described as follows: liver-stage malaria parasite growth inhibition, primary screen, cell-based, HepG2, luciferase luminescence, HepG2 viability (AID 624349; in the data active = parasite load remaining mostly below about 12%, no sharp cut-off; inactive = mostly above about 10%;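 note: 100% = mean of DMSO negative control wells on the same plate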). Particulars: P. berghei liver stage in HepG2, luciferase luminescence, concentration not given here; parasite load remaining: stronger effect = lower value; viability: measured here: HepG2 viability without parasites.
[9] abbreviates: stronger effect = lower value, cell number ratio, induced over uninduced.
The mark [10] stands for this setting: measured here: relative caspase fold change +Dox/-Dox.
Where [11] appears, read: measured here: total cells with miR-34 induction, stronger effect = lower value.
The mark [12] stands for this setting: measured here: total cells without miR-34 induction.
Setting [13] is: MELAS cybrid survival, CellTiter-Glo 48 h, stronger effect = higher value.
Where [14] appears, read: Rieske KO mouse fibroblast survival, CellTiter-Glo 72 h.

With `Nc1ncnc2c1C(=O)N(c1ccc(C3CCC(CC(=O)O)CC3)cc1)CCO2` (stereo unspecified), the compound was called inactive in experiment [1], in experiment [2], in experiment [3] and in experiment [4]. Further, the fold change is 0.873 (inactive) in experiment [5] (setting [9]) and 0.72 in experiment [5] (setting [10]). Also, the cell count in experiment [5] (setting [11]) was 8200; in experiment [5] (setting [12]), 9390. Moreover, the z-score is -0.311 (inactive) in experiment [6] (setting [13]) and -0.473 in experiment [6] (setting [14]).
Turning to `Cc1cnc(-c2ccccc2C(C)C)nc1NCc1ccc(-n2ccnn2)cc1`, the compound was classed as inactive in experiment [1], in experiment [2], in experiment [3] and in experiment [4]. Also, the values for the fold change in experiment [5] (setting [9]) and in experiment [5] (setting [10]) were 0.905 (inactive) and 0.465, respectively. Moreover, the cell count turned out to be 7550 in experiment [5] (setting [11]) and 8340 in experiment [5] (setting [12]). The z-score in experiment [6] (setting [13]) was -0.372 (inactive); in experiment [6] (setting [14]), 0.422. The viability (in general, a read-out of living cells in per cent, often relative to untreated cells) is 118% (inactive) in experiment [7] (at 0.000305 µM, OCI-C5x cells, with rucaparib 10 µM, 100% = cells with rucaparib alone); 116% (inactive) in experiment [7] (at 0.000305 µM, OCI-C5x cells, without rucaparib); 101% (inactive) in experiment [7] (at 0.000305 µM, OCI-P5x cells, with rucaparib 20 µM, 100% = cells with rucaparib alone); 100% (inactive) in experiment [7] (at 0.000305 µM, OCI-P5x cells, without rucaparib); 132% (inactive) in experiment [7] (at 0.00122 µM, OCI-C5x cells, with rucaparib 10 µM, 100% = cells with rucaparib alone); 118% (inactive) in experiment [7] (at 0.00122 µM, OCI-C5x cells, without rucaparib). For the same compound, the viability in experiment [7] (at 0.00122 µM, OCI-P5x cells, with rucaparib 20 µM, 100% = cells with rucaparib alone) was 95.9% (active); in experiment [7] (at 0.00122 µM, OCI-P5x cells, without rucaparib), 102% (inactive); in experiment [7] (at 0.00488 µM, OCI-C5x cells, with rucaparib 10 µM, 100% = cells with rucaparib alone), 132% (inactive); in experiment [7] (at 0.00488 µM, OCI-C5x cells, without rucaparib), 120% (inactive); in experiment [7] (at 0.00488 µM, OCI-P5x cells, with rucaparib 20 µM, 100% = cells with rucaparib alone), 98.5% (active); in experiment [7] (at 0.00488 µM, OCI-P5x cells, without rucaparib), 102% (inactive). Also, the viability is 123% (inactive) in experiment [7] (at 0.0195 µM, OCI-C5x cells, with rucaparib 10 µM, 100% = cells with rucaparib alone); 110% (inactive) in experiment [7] (at 0.0195 µM, OCI-C5x cells, without rucaparib); 103% (inactive) in experiment [7] (at 0.0195 µM, OCI-P5x cells, with rucaparib 20 µM, 100% = cells with rucaparib alone); 97.4% (active) in experiment [7] (at 0.0195 µM, OCI-P5x cells, without rucaparib); 123% (inactive) in experiment [7] (at 0.0781 µM, OCI-C5x cells, with rucaparib 10 µM, 100% = cells with rucaparib alone); 118% (inactive) in experiment [7] (at 0.0781 µM, OCI-C5x cells, without rucaparib). The viability in experiment [7] (at 0.0781 µM, OCI-P5x cells, with rucaparib 20 µM, 100% = cells with rucaparib alone) is 100% (inactive); in experiment [7] (at 0.0781 µM, OCI-P5x cells, without rucaparib), 97.6% (active); in experiment [7] (at 0.313 µM, OCI-C5x cells, with rucaparib 10 µM, 100% = cells with rucaparib alone), 126% (inactive); in experiment [7] (at 0.313 µM, OCI-C5x cells, without rucaparib) it was 126% (inactive); in experiment [7] (at 0.313 µM, OCI-P5x cells, with rucaparib 20 µM, 100% = cells with rucaparib alone), 96.4% (active); in experiment [7] (at 0.313 µM, OCI-P5x cells, without rucaparib), 101% (inactive). Further, the viability was 127% (inactive) in experiment [7] (at 1.25 µM, OCI-C5x cells, with rucaparib 10 µM, 100% = cells with rucaparib alone); 119% (inactive) in experiment [7] (at 1.25 µM, OCI-C5x cells, without rucaparib); 104% (inactive) in experiment [7] (at 1.25 µM, OCI-P5x cells, with rucaparib 20 µM, 100% = cells with rucaparib alone); 96.9% (active) in experiment [7] (at 1.25 µM, OCI-P5x cells, without rucaparib); 129% (inactive) in experiment [7] (at 5 µM, OCI-C5x cells, with rucaparib 10 µM, 100% = cells with rucaparib alone); 130% (inactive) in experiment [7] (at 5 µM, OCI-C5x cells, without rucaparib). The viability in experiment [7] (at 5 µM, OCI-P5x cells, with rucaparib 20 µM, 100% = cells with rucaparib alone) is 94.5% (active); in experiment [7] (at 5 µM, OCI-P5x cells, without rucaparib), 97.8% (active).
As to `COc1ccc(CNc2nc(N(CCO)CCO)nc3c2ncn3C(C)C)cc1`, the parasite load remaining in experiment [8] was 40.6% (inactive). Besides, the viability in experiment [8] was 84%. Also, the AC50 (commonly the concentration at which the activity in the assay is half-maximal) is 7.42 µM (active) in experiment [1], 10.5 µM (active) in experiment [2] and 5.25 µM (active) in experiment [3]. Further, the IC50 (usually the concentration that gives 50% inhibition) in experiment [4] is 11.8 µM (active).
As to `COC(=O)[C@H]1[C@@H](O)[C@@]2(O)c3c(OC)cc(O[C@@H]4O[C@@H]([C@@H](O)CO)CO[C@H]4OC)cc3O[C@@]2(c2ccc(OC)cc2)[C@@H]1c1ccccc1`, the AC50 in experiment [1] is 8.33 µM (active); in experiment [2] it was 5.25 µM (active). Also, the call in experiment [4] was inactive.
In the case of `[O-][n+]1cccc(-c2nc3c(Cl)cccc3cc2[C@@H](Nc2ncnc3cccnc23)C(F)(F)F)c1`, the result in experiment [1] and in experiment [3] was inactive.
`CC(C)(O)CNc1ncc(-c2ccnc(Nc3ccncc3)n2)c(CC2CC2)n1`: the AC50 in experiment [1] and in experiment [3] was 16.6 µM (active) throughout. Besides, the IC50 in experiment [4] is 23.5 µM (active).
